Experimental data: PubChem BioAssay AID651954 (NMMLSC, 2012)
Screen size: about 1,500 compounds; about 160 (11%) were called active. No stated cut-off is given here; in the data, active means inhibition above about 60%; inactive means the rest. A selection follows.

Assay: blockers of LAMP-1 surface exposure, TALL-104 – TALL-104 cells, flow cytometry, Cherry Pick01, confirmation (AID 651954);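 further: 0% = stimulated vehicle wells and 100% = unstimulated wells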
Details: LAMP-1 externalization, at 10 µM, hits give high values, stimulated with PMA plus thapsigargin

SMILES | inhibition
O=C(Nc1ccccc1)c1cccnc1Nc1ccccc1 | -4% (inactive)
COc1ccc(C2CC(c3cccs3)=NN2c2nc(C)c(C(C)=O)s2)cc1OC (stereo unspecified) | 73.4% (active)
COc1ccccc1CN1CCN(C(c2ccccc2)c2ccccc2)CC1 | -12.1% (inactive)
O=C(NCc1ccccc1)C(c1ccccc1)N(C(=O)c1csnn1)c1ccc(F)cc1 (stereo unspecified) | -12.2% (inactive)
COc1ccc(-c2cc(NC=O)c3ncc(-c4ccccc4)n3c2)cc1OC | 80.3% (active)
Cc1ccc(NC(=O)c2cc(-c3ccc(C)o3)nc3ccccc23)nc1 | -10.9% (inactive)
O=C(NC(=O)c1ccccc1N1CCCCC1)Nc1ccc(Br)cc1 | -13.3% (inactive)
CC1CCN(c2ccc([N+](=O)[O-])cc2C(N)=O)CC1 | -4.56% (inactive)
COc1ccc(OC)c(NC(=O)CN(C)CCOc2ccc(Br)cc2)c1 | -14.9% (inactive)
COC(=O)[C@H](Cc1ccccc1)NC(=O)[C@@H]1C[C@H]1[C@@H](NC(=O)OCc1ccccc1)c1ccccc1 | 48% (inactive)
Cc1nc(-c2ccc(Cl)cc2)sc1C1(C)CC(c2ccc(Br)cc2)=NO1 (stereo unspecified) | -3.75% (inactive)
CC(=O)C[C@@H](O)CC(=O)[C@H]1OC(=O)CCCCCCc2ccccc21 | -13.1% (inactive)
COc1ccc(CCNC(=O)C2CC3Cn4c(nc5cc(C)c(C)cc54)C3N2C)cc1 (stereo unspecified) | -13.9% (inactive)
CCOc1ccc(Cl)cc1-c1cc(C(=O)NCc2cccs2)[nH]n1 | 66.4% (active)
COc1ccccc1N1CCN(c2ncnc3sc(C)c(-c4ccccc4)c23)CC1 | -3.66% (inactive)
COc1ccc(-c2csc(Nc3ccc(O)cc3)n2)cc1 | -6.12% (inactive)
CCCCc1ccc(NC(=S)NCCCN2CCOCC2)cc1 | -11.7% (inactive)
COc1ccc(-c2oc3ncnc(NCCCO)c3c2-c2ccc(OC)cc2)cc1 | -0.03% (inactive)
COc1ccc(-c2cn[nH]c2-c2ccc(OC)cc2)cc1 | 2.16% (inactive)
COc1cccc(COc2ccc(N(C)S(=O)(=O)c3ccccc3)cc2)c1 | -7.06% (inactive)
CN(C)CCNC(=O)c1ccc(-c2cn3c(-c4ccc(Oc5ccccc5)cc4)cnc3cn2)cc1 | 87.2% (active)
COc1cccc(CNc2nc(NCc3ccccc3OC)nc3ccsc23)c1 | 35.8% (inactive)

SMILES | inhibition
CC(C)c1ccccc1OCC(O)CN(CC(O)COc1cccc2ccccc12)C(C)C (stereo unspecified) | 87.3% (active)
COc1ccc(CCNCc2c(-c3ccccc3)n(C)c3ccccc23)cc1 | 6.74% (inactive)
O=C(Nc1ccc(Cl)cc1)Nc1nnc(/C=C/c2ccccc2)s1 | -2.86% (inactive)
C=CCn1c(SCc2csc(C)n2)nc2scc(-c3ccc(C)o3)c2c1=O | -12.8% (inactive)
O=S(=O)(c1ccccc1)N(Cc1cccc(F)c1)c1ccccc1 | -7.22% (inactive)
Cc1ccccc1CN1C[C@@H]2C[C@@H](c3cn(C)nc3-c3ccccc3)N3CCC[C@@]23C1=O | -13.4% (inactive)
COc1ccc(CC(N)c2csc(NC(=O)Nc3ccc(C(C)C)cc3)n2)cc1 (stereo unspecified) | 11.2% (inactive)
Cc1cccc(N(CC(=O)Nc2ccc(-c3nc4ccc(C)cc4s3)cc2)S(C)(=O)=O)c1 | 29% (inactive)
CC(CC(=O)Nc1cc(C(F)(F)F)ccc1Cl)c1ccccc1 (stereo unspecified) | 0.82% (inactive)
CCCC(C(=O)n1nc(C)cc1C)C(NS(=O)(=O)c1ccc(C)cc1)c1ccccc1 (stereo unspecified) | 1.32% (inactive)
O=C(COc1ccc(Cl)cc1)N1CCN(c2cccc(C(F)(F)F)c2)CC1 | 5.85% (inactive)
CCc1ccc(-c2cc3c(=O)n(CC(=O)NCCCN4CCN(Cc5ccccc5)CC4)nc(C)n3n2)cc1 | 34.9% (inactive)
Brc1ccccc1C1Nc2cccc3cccc(c23)N1 | 106% (active)
CS(=O)(=O)N(Cc1ccc(Cl)cc1)c1ccc(C(=O)NCCSCc2ccco2)cc1 | 17.9% (inactive)
COc1ccc(Oc2cn[nH]c2-c2ccc(OC)cc2O)cc1 | -11.7% (inactive)
Nc1c(C(=O)c2cccs2)sc2nsc(SCCN3CCCCC3)c12 | 22% (inactive)
CCN1C(=O)[C@H]2[C@@H](c3ccc(-c4ccc(F)cc4)cc3)N[C@@](Cc3ccccc3)(C(=O)OC)[C@H]2C1=O | -2.41% (inactive)
Cc1cccc(-c2nc3ccc(C(=O)NCCN4CCN(C)CC4)cc3nc2-c2cccc(C)c2)c1 | 2.79% (inactive)
Cc1cccc(N2CCC(NCc3c(C(=O)N4CCCCC4)nc4c(C)cccn34)CC2)c1 | -4.45% (inactive)
O=S(=O)(Nc1ccc(O)c2ccccc12)c1ccc(OC(F)(F)F)cc1 | -11.4% (inactive)
CCCC(=O)Nc1nc2ccc(NC(=O)c3c(F)c(F)c(OC)c(F)c3F)cc2s1 | -1.52% (inactive)
COc1cccc(NC(=O)C2C(c3ccccc3)C2(Cl)Cl)c1 (stereo unspecified) | 0.14% (inactive)

SMILES | inhibition
Cc1cnc(C(=O)OCc2c(C)cc(C(C)(C)C)cc2C)cn1 | -3.52% (inactive)
COc1cccc(CNc2nc(C(F)(F)F)nc3ccccc23)c1 | -14.3% (inactive)
CN(c1ccccc1)S(=O)(=O)c1ccc(C(=O)NCCc2ccccc2)cc1 | -3.54% (inactive)
CCCCC[C@H](C)N1C[C@@H](COCc2ccccc2)Oc2cc(N3CC[C@@H](N(C)C)C3)ccc2S1(=O)=O | 16.6% (inactive)
CC(C)Cn1cnc2c(SCc3ccc(Cl)cc3)nc(N)nc21 | -12.1% (inactive)
CC(=O)Nc1ccc(-c2csc(NC(=O)Nc3ccccc3)n2)cc1 | 55.2% (inactive)
Cc1ccc(-c2ccnc3nc(Sc4ncc(C(F)(F)F)cc4Cl)nn23)cc1 | -4.56% (inactive)
COc1ccccc1C1=Nc2cccc3cccc(c23)N1 | -15.4% (inactive)
OCCNc1nc(Nc2ccc(Cl)c(Cl)c2)nc2ccccc12 | -11.3% (inactive)
COc1cccc(CN(C)CC(O)COC(c2ccccc2)c2ccccc2C)c1 (stereo unspecified) | -4.22% (inactive)
COc1ccc2sc(-c3ccc(N(C)C)cc3)c(-c3ccc4cc[nH]c4c3)c2c1 | -13.7% (inactive)
COc1ccc(-c2cc(C(=O)N(C)Cc3ccccc3)c3ccccc3n2)cc1 | -6.15% (inactive)
CCOC(=O)C1(C)CCCN(C(=O)c2ccc(F)c(Cl)c2)C1 (stereo unspecified) | -12.7% (inactive)
CCOC(=O)C1(CCOc2ccccc2)CCN(Cc2ccc(C#CCCO)cc2)CC1 | -4.45% (inactive)
CN1CCN(C2Cc3ccc(Cl)cc3Sc3ccc(F)cc32)CC1 (stereo unspecified) | 15% (inactive)
CS(=O)(=O)N(CC(O)Cn1c2ccccc2c2ccccc21)c1cccc2ccccc12 (stereo unspecified) | 5.69% (inactive)
Oc1ccccc1-c1cc(-c2ccc(Cl)cc2)n[nH]1 | -11.6% (inactive)
CCOC(=O)C1(CCOc2ccccc2)CCN(Cc2cc(OC)c(O)cc2Cl)CC1 | -6.73% (inactive)
Cn1sc(=O)c2cc(S(=O)(=O)NC3CC3)ccc21 | 79.8% (active)
COc1cccc(CN(C)CC2CCCN(CCc3ccc(Cl)cc3)C2)c1OC (stereo unspecified) | -10.6% (inactive)
Cc1oc(-c2ccccc2Cl)[n+]([O-])c1C | -3.08% (inactive)
Cc1cccc2sc(N(CCCN(C)C)C(=O)CCS(=O)(=O)c3ccccc3)nc12 | 7.86% (inactive)
